Assay results as given in PubChem BioAssay AID1159580 (chemical genetic matrix, 2015).
The whole screen tested about 5,500 compounds, of which about 2,000 (36%) were called active. About 18% were inconclusive and are not listed. Cut-off read from the data, not from the text of the source: active = normalized growth mostly below about 0.91 (no sharp cut-off); inconclusive = no clear call, values can overlap the other calls; inactive = mostly above about 0.92. The list shows a part of the results.

Test: chemical genetic growth profiling, strain panel (AID 1159580);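 note: tested at 20 µM; growth read once vehicle control cultures reached saturation at 30 °C; 1 = growth at the plate median or of vehicle wells; lower values mean less growth of the strain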
Conditions: S. cerevisiae deletion strains, growth OD

Measured: normalized growth

O=C(NOC(=O)c1ccccc1)c1ccccc1
active: locus YAR019C, strain CDC15, hits give low values 0.0906 | locus YBL105C, strain PKC1, hits give low values 0.0874 | locus YBR135W, strain CKS1, hits give low values 0.0902 | locus YBR136W, strain MEC1, hits give low values 0.0871 | locus YBR160W, strain CDC28, hits give low values 0.091 | locus YDL017W, strain CDC7, hits give low values 0.0875 | locus YDL028C, strain MPS1, hits give low values 0.0868 | locus YDL101C, strain DUN1, hits give low values 0.102 | locus YDL108W, strain KIN28, hits give low values 0.0859 | locus YDL132W, strain cdc53, hits give low values 0.0913 | locus YDL214C, strain PRR2, hits give low values 0.0898 | locus YDR052C, strain DBF4, hits give low values 0.0867 | locus YDR054C, strain cdc34, hits give low values 0.0943 | locus YDR226W, strain ADK1, hits give low values 0.0848 | locus YDR477W, strain SNF1, hits give low values 0.0987 | locus YER123W, strain YCK3, hits give low values 0.0956 | locus YER133W, strain GLC7, hits give low values 0.0938 | locus YFL009W, strain cdc4, hits give low values 0.093 | locus YFL029C, strain CAK1, hits give low values 0.089 | locus YFR003C, strain YPI1, hits give low values 0.0861 | locus YFR019W, strain FAB1, hits give low values 0.101 | locus YFR028C, strain CDC14, hits give low values 0.0859 | locus YGR040W, strain KSS1, hits give low values 0.103 | locus YGR052W, strain FMP48, hits give low values 0.111 | locus YGR092W, strain DBF2, hits give low values 0.104 | locus YHR030C, strain SLT2, hits give low values 0.114 | locus YHR079C, strain IRE1, hits give low values 0.112 | locus YHR082C, strain KSP1, hits give low values 0.153 | locus YHR205W, strain SCH9, hits give low values -0.00347 | locus YIL147C, strain SLN1, hits give low values 0.0859 | locus YJL095W, strain BCK1, hits give low values 0.107 | locus YJL128C, strain PBS2, hits give low values 0.097 | locus YJL157C, strain FAR1, hits give low values 0.0897 | locus YJR016C, strain ILV3, hits give low values 0.0894 | locus YJR066W, strain TOR1 (second series), hits give low values 0.0928 | locus YJR066W, strain TOR1, hits give low values 0.133 | locus YKL048C, strain ELM1, hits give low values 0.111 | locus YKL067W, strain YNK1, hits give low values 0.0892 | locus YKL101W, strain HSL1, hits give low values 0.103 | locus YKL193C, strain SDS22, hits give low values 0.0889 | locus YKL203C, strain TOR2, hits give low values 0.097 | locus YLR113W, strain HOG1, hits give low values 0.138 | locus YLR133W, strain CKI1, hits give low values 0.0893 | locus YLR403W, strain SFP1, hits give low values 0.00282 | locus YML070W, strain DAK1, hits give low values 0.109 | locus YMR001C, strain CDC5, hits give low values 0.0891 | locus YMR205C, strain PFK2 (second series), hits give low values 0.0877 | locus YMR277W, strain FCP1, hits give low values 0.0919 | locus YNL006W, strain LST8, hits give low values 0.0825 | locus YNL020C, strain ARK1, hits give low values 0.0971 | locus YNL161W, strain CBK1, hits give low values 0.0976 | locus YNL183C, strain NPR1, hits give low values 0.109 | locus YNL207W, strain RIO2, hits give low values 0.0878 | locus YNL222W, strain SSU72, hits give low values 0.0863 | locus YNL307C, strain MCK1 (second series), hits give low values 0.112 | locus YOL078W, strain AVO1, hits give low values 0.0891 | locus YOL136C, strain PFK27, hits give low values 0.0994 | locus YOR061W, strain CKA2, hits give low values 0.0894 | locus YOR119C, strain RIO1, hits give low values 0.108 | locus YOR231W, strain MKK1, hits give low values 0.111 | locus YOR329C, strain SCD5, hits give low values 0.0866 | locus YPL031C, strain PHO85, hits give low values 0.102 | locus YPL153C, strain RAD53, hits give low values 0.0967 | locus YPL204W, strain HRR25, hits give low values 0.1 | locus YPL209C, strain IPL1, hits give low values 0.0841 | locus YPL256C, strain CLN2, hits give low values 0.167 | locus YPR025C, strain CCL1, hits give low values 0.091 | locus YPR106W, strain ISR1, hits give low values 0.0869 | locus YPR111W, strain DBF20, hits give low values 0.09 | strain NNK1, hits give low values 0.0922 | strain TSCII, hits give low values 0.0892
